Source: PubChem
PPC-1+TRAIL kill: kills PPC-1 cancer cells in the presence of TRAIL; PPC-1 cells + TRAIL, ATPLite viability luminescence; cell killing (% activity), % at 4 µM or 5 µM; AID 1443; 220,000 compounds, 0.41% hits;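 active = cell killing above 50% in the first pass at 4 µM, then a duplicate retest at 5 µM averaging 50% or more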;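 also: plate controls were cells with TRAIL plus DMSO for no effect and medium-only wells lacking cells for full effect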
C8 TRAIL sens: sensitizes caspase-8 expressing cells to TRAIL; NB7+C8 cells + TRAIL, ATPlite viability luminescence; inhibition (viability loss, TRAIL sensitization), % at 10 µM; 360,000 compounds, 1% hits; AID 624354;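 active = compounds causing at least 50% loss of cell viability in the single-dose screen, relative to plate controls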
SENP8 block-1: inhibitors of human SENP8 protease; purified SENP8, Z-RLRGG-aminoluciferin cleavage, luminescence; AID 2540; Q96LD8; inhibition, % at 10 µM; 330,000 compounds, 1.2% hits; in the data active = inhibition above about 50%
SENP7 inh: SENP7 protease inhibition; recombinant SENP7, Z-RLRGG-aminoluciferin luminescence, 40 min; inhibition, % at 5 µM; 330,000 compounds, 1.5% hits; AID 434973;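 active = inhibition above about 50% at the single test dose, limit read from the data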;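 also: plate controls were DMSO with enzyme for no effect and no enzyme buffer wells for full effect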
Target sequence (Q9BQF6 706-1050 limits assumed): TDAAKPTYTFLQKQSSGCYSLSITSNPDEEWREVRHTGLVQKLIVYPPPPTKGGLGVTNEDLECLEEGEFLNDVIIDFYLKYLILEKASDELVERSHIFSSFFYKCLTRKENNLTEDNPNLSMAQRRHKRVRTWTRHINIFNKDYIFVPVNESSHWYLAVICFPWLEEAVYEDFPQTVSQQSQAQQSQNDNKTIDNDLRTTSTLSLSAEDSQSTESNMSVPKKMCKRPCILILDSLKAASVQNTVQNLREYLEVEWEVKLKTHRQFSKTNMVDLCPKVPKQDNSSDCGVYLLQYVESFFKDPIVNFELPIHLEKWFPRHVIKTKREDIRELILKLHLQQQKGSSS
SENP6 block: SENP6 protease inhibition | AID 2599 | Recombinant SENP6 catalytic domain, aminoluciferin luminescence | inhibition, % at 10 µM | 330,000 compounds, 1.8% hits;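 active = inhibition above about 50% at the single tested dose, limit read from the data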;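 also: plate controls were DMSO wells with enzyme for no effect and DMSO wells lacking enzyme for full effect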
SENP8 block-2: blocks human SENP8 cleavage of Nedd8 substrate; Q96LD8; recombinant SENP8, Nedd8 substrate fluorescence; inhibition, % at 20 µM; 360,000 compounds, 0.64% hits; AID 602440; in the data active = inhibition mostly above about 40%, no sharp cut-off; inactive = mostly below about 27%
PPC-1 tox: PPC-1 cell cytotoxicity. PPC-1 viability, ATPlite luminescence, overnight. 1,200 compounds, 50% hits. cytotoxicity, % at 5 µM. shares compounds with PPC-1+TRAIL kill;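 active = reconfirmed compounds whose average cytotoxicity reaches 50% or more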;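 also: 0% = DMSO-treated cells and 100% = wells holding medium but no cells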
SENP8 conf: confirmation of human SENP8 protease inhibitors; 6,200 compounds, 40% hits; inhibition, % at 12.5 µM; Recombinant SENP8, Z-RLRGG-aminoluciferin luminescence, 60 min; shares compounds with SENP7 inh;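 active = mean inhibition across replicates above about 50%, limit read from the data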
SENP6 confirm: confirmation of human SENP6 protease inhibitors; AID 488915; recombinant SENP6, Z-RLRGG-aminoluciferin luminescence; inhibition, % at 12.5 µM; shares compounds with SENP7 inh; 6,200 compounds, 58% hits
SENP7 confirm: confirmation of human SENP7 protease inhibitors | 6,200 compounds, 69% hits | inhibition, % at 12.5 µM | shares compounds with SENP7 inh | recombinant SENP7, Z-RLRGG-aminoluciferin luminescence, 40 min
Casp3 SENP sel: caspase-3 inhibition (SENP selectivity assay); shares compounds with SENP7 inh; purified caspase-3, Z-DEVD-aminoluciferin luminescence, 60 min; inhibition, % at 12.5 µM; 6,200 compounds, 60% hits; AID 488918;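 active = mean inhibition above about 50%, limit read from the data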;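 also: plate controls were enzyme with DMSO for no effect and wells without caspase-3 for full effect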
Luc interf: interferes with luciferase luminescence in SENP counter-screen | 6,200 compounds, 39% hits | AID 488919 | shares compounds with SENP7 inh | Pre-incubated SENP8/Z-RLRGG-aminoluciferin, luciferase luminescence interference | inhibition, % at 12.5 µM;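 active = mean inhibition above about 50% when retested at one dose, limit read from the data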;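 also: plate controls were DMSO wells with completed reaction for no effect and substrate without enzyme for full effect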
Active calls of the source: *; · = no result given. An excerpt weighted towards active compounds, which were near 3% of everything screened.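 The calls were made as follows, unless noted: active = mean inhibition above about 50% in the one-dose retest (limit read from the data); inactive = the rest.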

SMILES	PPC-1+TRAIL kill	C8 TRAIL sens	SENP8 block-1	SENP7 inh	SENP6 block	SENP8 block-2	PPC-1 tox	SENP8 conf	SENP6 confirm	SENP7 confirm	Casp3 SENP sel	Luc interf
Cc1cc(NC(=O)CSc2ccc(-c3nc4cc(C)c(C)cc4[nH]3)cn2)no1	58.8*	42.8	-0.1	50.7*	6.3	-300.9	45.0	-4.0	0.4	8.0	5.9	5.0
COc1ccc(CN2CCN(C(=O)Cn3ncn4cccc4c3=O)CC2)c(OC)c1OC	·	13.5	-13.1	-7.0	-8.6	2.6	·	·	·	·	·	·
CCc1ccc2oc(-c3cccc(N)c3)nc2c1	46.5	81.8*	95.3*	98.1*	95.6*	-283.8	48.5	41.7	97.5*	101.7*	93.5*	95.8*
Cc1cc(CCNC=O)c(C)c2c1oc1ccccc12	·	3.9	·	·	·	12.5	·	·	·	·	·	·
O=C1c2cccc3c([N+](=O)[O-])ccc(c23)C(=O)N1CCc1ccccn1	24.2	43.6	-7.0	5.3	4.9	-427.9	12.1	·	·	·	·	·
CC(C)N1CCCC(C)(C(=O)Nc2nccc3ccccc23)C1 (centres undefined)	·	-10.4	·	·	·	-182.9	·	·	·	·	·	·
COC(=O)C1=C(N)Oc2cc(C)n(CCCn3ccnc3)c(=O)c2C1c1cccc(Cl)c1 (centres undefined)	6.8	-6.6	-0.1	9.2	3.0	15.3	-1.3	·	·	·	·	·
Oc1cccc(C=NNc2ccccn2)c1	·	-6.6	·	·	·	14.2	·	·	·	·	·	·
CCOC(=O)c1cnc(Nc2nc3ccccc3o2)nc1C	80.5*	88.1*	79.6*	95.1*	83.8*	-0.5	78.9*	74.5*	75.2*	98.8*	92.7*	33.9
Cc1ccc(OCc2nc3ccccc3[nH]2)cc1	48.9	30.2	60.7*	67.5*	45.1	3.9	42.6	52.0*	53.2*	77.8*	70.5*	61.2*
CCOc1ncccc1C(=O)OCC(=O)c1ccc(F)cc1	-30.9	-3.9	14.0	22.0	37.9	-4.3	·	·	·	·	·	·
Clc1ccc(-c2nc(-c3ccccn3)no2)cc1Cl	66.0*	78.3*	96.3*	98.4*	92.5*	11.4	63.7*	90.7*	94.1*	98.3*	93.2*	75.6*
Cc1cccc(C(=O)n2c(=S)nc3cc(C)ccn32)c1	77.8*	81.6*	57.8*	81.2*	74.8*	-20.1	79.4*	63.3*	71.6*	86.7*	45.9	30.5
CCCn1cnc2c(=S)nc(N)[nH]c21	3.5	-20.5	4.2	0.7	-0.4	20.3	·	·	·	·	·	·
COCn1c(-c2ccc(OC)cc2)nc2ccccc21	34.2	44.9	25.8	53.1*	58.7*	-15.1	42.3	55.2*	53.1*	86.1*	81.1*	63.3*
Nc1cccc(-c2nc3ccc(N)cc3s2)c1	74.1*	69.8*	93.7*	97.5*	97.0*	-402.9	71.6*	97.7*	98.3*	101.8*	97.2*	96.4*
C(=C\c1nc2ccccc2[nH]1)/c1ccccc1	87.5*	85.6*	96.8*	100.0*	94.5*	-261.3	87.9*	98.2*	99.3*	102.9*	97.7*	91.9*
CN(c1cccc(NC(=O)c2ccc(N(C)S(=O)(=O)c3ccccc3)cc2)c1)S(C)(=O)=O	21.3	22.6	1.9	1.0	1.3	14.4	·	·	·	·	·	·
CC1CCCCN1S(=O)(=O)c1ccc(S(=O)(=O)NCCc2ccncc2)cc1 (centres undefined)	5.3	0.3	5.1	6.0	-12.9	2.8	·	·	·	·	·	·
CCC(C)NC(=O)c1ccc(N2CC3CC(C2)c2cccc(=O)n2C3)c(NC(=O)c2ccc(Br)o2)c1 (centres undefined)	·	15.6	5.9	-1.7	-1.6	15.7	·	·	·	·	·	·
Cc1cccc(C)c1OCc1cc(C(=O)N(C)CCc2ccccn2)no1	·	23.6	-6.8	-2.6	-12.2	2.3	·	·	·	·	·	·
